# Reference: PubChem BioAssay AID488890 (Southern Research Specialized Biocontainment Screening …, 2010)
# The campaign covered roughly 320,000 compounds. About 1,300 (0.41%) were called active. Inconclusive results (about 3%) are left out. How the calls were made is not given here. Not all results are given here. Results with a measured potency or affinity are listed apart.
# Assay: growth inhibition of non-replicating M. tuberculosis (AID 488890);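 further: plate controls were DMSO cells for no effect and high antibiotic wells for full effect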
# Conditions: Mycobacterium tuberculosis non-replicating, at 25 µM, stronger effect = higher value
row,SMILES,inhibition [%]
1,O=C(CCc1nnc(CCCCc2ccccc2)o1)NCCC1CCCCO1 (centres undefined),15.1
2,CCCNC(=O)N1CCN(S(=O)(=O)c2ccc3c(c2)OCCO3)CC1,1.44
3,CCCNC(=O)NC(=O)CN1CCCC1c1ccc2c(c1)OCCO2 (centres undefined),-16.2
4,CCOC(=O)c1c(CC(C)C)csc1/N=C/C1C(=O)CC(C)(C)CC1=O,-10.2
5,OCC1(Cc2ccc(F)cc2)CCCN(CCCC(F)(F)F)C1 (centres undefined),-19.8
6,Cc1ccc(S(=O)(=O)N2[C@@H](c3ccc4c(c3)OCO4)C(C(=O)O)=C[C@H]2C(C)(C)C)cc1,41.7
7,CC1Cc2ccccc2N1C(=O)COC(=O)c1cc(Br)ccc1O (centres undefined),62.7
8,O=C(CCC(=O)N1CCN(c2ccccn2)CC1)c1cccs1,-4.25
9,O=C(CCC(=O)c1cccs1)c1cccs1,68.8
10,Cc1ccc(NC(=O)N2CCCCCC2)c(C)c1,-16.7
11,Cc1cccc(-c2c3c(=O)n(C)c(=O)n(C)c3cn2-c2ccc(O)cc2)c1,-12.8
12,CC(C)NC(=O)c1cc(-n2cnnc2)ccc1Cl,2.78
13,CCOC(=O)C1=C(c2ccccc2)Nc2ncnn2C1c1ccc(C(=O)O)cc1 (centres undefined),1.92
14,COC(=O)c1ccc(CNC(=O)c2ccc(COc3ccccc3)cc2)cc1,10.8
15,CCOC(=O)C1=C(c2ccccc2)NC(=O)NC1c1ccc(OC)c(OC)c1 (centres undefined),2.41
16,CCOC(=O)C1=C(c2ccccc2)NC(=O)NC1c1ccc(OCC#N)c(OC)c1 (centres undefined),-4.72
17,Cc1cc(C(=O)Nc2cc(C)on2)on1,6.65
18,C=C/C(C)=C/CC1C(=C)CCC2C(C)(C(=O)O)CCCC12C (centres undefined),0.01
19,C=C[C@]1(C)C=C2CC[C@H]3[C@@](C)(CCC[C@@]3(C)C(=O)O)[C@@H]2CC1,43.7
20,O=C(O)C1CCN(S(=O)(=O)c2ccc(N3CCOCC3)c([N+](=O)[O-])c2)CC1,-8.22
21,Cc1ccc(N(C(=O)CNC(=O)c2ccco2)C(C(=O)NCC2CCCO2)c2ccccc2)cc1C (centres undefined),16
22,CCNC(=O)C(C)Sc1ccc(Cl)cc1 (centres undefined),25.6
23,COc1ccc(-c2nnn(CC(=O)NC(=O)NC3CCCCC3)n2)cc1OC,2.95
24,COc1ccc(-c2nnn(CC(=O)N(C3CCCCC3)C(C)C(=O)NC3CCCC3)n2)cc1OC (centres undefined),34.8
25,CCCCCn1c(=O)c(C(=O)Nc2cccc(C)n2)c(O)c2ccccc21,-21.5
26,CCOC(=O)Cc1csc(NC(=O)c2c(O)c3c(n(CC(C)C)c2=O)CCCC3)n1,44.2
27,CC(C)CCn1c(=O)c(C(=O)Nc2ccccc2S(N)(=O)=O)c(O)c2ccccc21,17.2

row,SMILES,inhibition [%]
1,CCCCCn1c(=O)c(C(=O)Nc2ccccc2C)c(O)c2ccccc21,-22.9
2,Cc1ccc(S(=O)(=O)N(C)C)cc1NC(=O)c1c(-c2c(F)cccc2Cl)noc1C,-9.18
3,O=C(Nc1nccs1)c1cc(Cl)ccc1[N+](=O)[O-],12.9
4,CCOc1cccc2cc(C(=O)Nc3cc(C)on3)c(=O)oc12,75.1
5,CCOc1ccccc1C(=O)Nc1nccs1,5.93
6,O=C(Nc1nccs1)c1ccc(Cl)cc1[N+](=O)[O-],0.86
7,Nc1nnc(-c2ccccc2F)s1,1
8,O=C(/C=C/c1ccc(Cl)cc1)Nc1ccccc1N1CCOCC1,-7.86
9,O=c1[nH]c(=O)n(Cc2ccco2)c(O)c1/C=N/N1CCCCC1,1.03
10,COCCN=C1NN=C(c2ccc(C)c([N+](=O)[O-])c2)CS1,-8.83
11,N/C(=N\OC(=O)CC1CCCCC1)c1cccnc1,73
12,N/C(=N\OC(=O)CCC1CCCC1)c1ccncc1,60.9
13,Cc1ccc(OCCN2CCN(c3nc(NCc4ccco4)c4ccccc4n3)CC2)cc1,62.8
14,OCCN1CCN(c2nc(NCc3ccco3)c3ccccc3n2)CC1,9.79
15,CCC1CCCCN1S(=O)(=O)c1ccc(NC(=O)c2nc(S(C)(=O)=O)ncc2Cl)cc1 (centres undefined),66.2
16,CCc1ccc(NC(=O)c2nc(S(=O)(=O)Cc3ccccc3)ncc2Cl)cc1,0.81
17,CCS(=O)(=O)c1ncc(Cl)c(C(=O)Nc2ccc(S(=O)(=O)N3CCCC(C)C3)cc2)n1 (centres undefined),58.5
18,Cc1ccc(CS(=O)(=O)c2ncc(Cl)c(C(=O)Nc3ccc(OC(F)F)cc3)n2)cc1,-1.41
19,CN(c1ccccc1)S(=O)(=O)c1ccc(NC(=O)c2nc(S(C)(=O)=O)ncc2Cl)cc1,56
20,CCN(c1ccccc1)S(=O)(=O)c1ccc(NC(=O)c2nc(S(C)(=O)=O)ncc2Cl)cc1,37.2
21,Cc1ccc(F)cc1NC(=O)N1CCCN(C(=O)OC(C)(C)C)CC1,-10.3
22,O=C(CSc1ncn[nH]1)Nc1c(F)cc(F)cc1Br,-11.1
23,Cc1ccc(NC(=O)CC(C)c2ccccc2)cc1S(=O)(=O)N1CCOCC1 (centres undefined),10.4
24,O=C(O)CNC(=S)N(Cc1ccccc1)Cc1cccnc1,6.66
25,O=C(CSc1nncs1)Nc1nccs1,-27.1
26,COCCN1CCn2c(nc3cc(NC(=O)Cn4nc(C)c5ccccc5c4=O)ccc32)C1,-5.63
27,COc1ccc(OCCNc2cc(N3CCCCC3)ccc2[N+](=O)[O-])cc1,72.4
